Screens from PubChem.
HCV inh: qHTS Assay for Inhibitors of Hepatitis C Virus (HCV); Huh7.5.1 HCVcc-Cre infection, luciferase reporter, 44 h; Potency, µM (highest dose often 41.8 µM), inactives show at the highest dose activity change, negative = inhibition, actives largely listed as inhibitors; 3.4% of 340,000 active; AID 651820, 2012; also: potency is read from the fitted curve at half-maximal effect; % is scaled to controls: 0 for no effect and ±100 for the full control effect
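1,000 cells/well; 4 h culture; + compound; + HCVcc-Cre (~0.5 moi); 44 h; luciferase substrate, RT 15 min; read 15 sec.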
Shiga inhibitor: A qHTS for Small Molecule Inhibitors of Shiga Toxin. Vero cells, Shiga toxin protein synthesis inhibition reporter. inhibition, % at 38.7 µM. 9.2% of 290,000 active. AID 2315, 2010; in the data active = inhibition mostly above about 28%, no sharp cut-off; inactive = mostly below about 43%; also: 0% is about no effect
CHX counter: Cycloheximide Counterscreen for Small Molecule Inhibitors of Shiga Toxin | cell reporter, cycloheximide protein synthesis inhibition counterscreen | max response, % | 12% of 300,000 active | AID 2314, 2010; in the data active = max response mostly above about 13%, no sharp cut-off; inactive = mostly below about 14%; also: read at 38.3 µM for the half of the compounds with a filed dose; 0% is about no effect
Pf growth 96h: Primary qHTS for delayed death inhibitors of the malarial parasite plastid, 96 hour incubation; AID 504834, 2011; 6.9% of 320,000 active; Potency, µM (top dose mostly 28.7 µM), for inactives: at the highest dose activity change, negative = inhibition, hits mostly inhibitors; P. falciparum luciferase reporter growth, 96 h; also: potency is read from the fitted curve at half-maximal effect; % is scaled to controls: 0 for no effect and ±100 for the full control effect
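96 h incubation, 37 C, 5% CO2, of luciferase-reporter P. falciparum-infected RBCs (2% hematocrit, 0.05% parasitemia final) with test compounds; endpoint luminescence.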
HCMV inh: qHTS Assay for inhibitors of the human cytomegalovirus (HCMV); 4.5% of 410,000 active; HFF cells, HCMV-luciferase reporter, 72 h; hits give low values; activity change, negative = inhibition, % at 57.5 µM; in the data active = activity change below about -60%; inconclusive = no clear call, values can overlap the other calls; inactive = above about -39%; also: % is scaled to controls: 0 for no effect and ±100 for the full control effect
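Cell-based, HFFs, 1000 cells/well, 16 h 37C; cpds in DMSO + HCMV-luc, MOI 1 PFU/cell; 72 h 37C; OneGlo luminescence after 5 min RT; norm. to buffer vs Salinomycin 10uM.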
Pf growth 48h: Primary qHTS for delayed death inhibitors of the malarial parasite plastid, 48 hour incubation; P. falciparum luciferase growth in erythrocytes, 48 h; Potency, µM (titrated, usually from 28.7 µM), for the others: at the top dose activity change, negative = inhibition, hits mostly inhibitors; 5.9% of 310,000 active; also: potency is read from the fitted curve at half-maximal effect; % is scaled to controls: 0 for no effect and ±100 for the full control effect
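First compound was added to culture medium, then infected red cells at 0.1% parasitemia and 2% hematocrit (final). After incubation at 37 C under 5% CO2, luciferase detection reagent was dispensed and light output recorded.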
* = called active by the depositor; ? = inconclusive; / = no result shown; + = active, no number; [ ] = another dose, or the depositor's remark. Rows were chosen to be rich in hits. Some 21% of all compounds tested hit in one or more screens of this group. Unless noted, calls follow the shape of the dose curve; as a rule, active = well fitted inhibition curve with a large enough effect; inconclusive = small, poorly fitted or top-dose-only effect, or another doubt; inactive = no such curve, though single readings can be large or run the other way.

SMILES | HCV inh | Shiga inhibitor | CHX counter | Pf growth 96h | HCMV inh | Pf growth 48h
CCn1nnc2cc(C(=O)Nc3cccc(Cl)c3C)ccc21 | / | / | / | / | 16 | /
COc1ccc(-n2c(C)c(C)c3c(NCCO)ncnc32)cc1 | 3% | 59* | 33* | 16% | / | 22%
CC(C)Cc1ccc(CN2CCCC(NC(=O)c3nn(C)c(=O)c4ccccc34)C2)cc1 (stereo not given) | ? | -11 | -2 | 10% | -5 | -18%
COc1cccc(/C=N/N2CCOCC2)c1O | 9% | + | 24* | 17% | 36 | 101%
COC(=O)[C@@]12CCCN1[C@H](c1ccc(-c3ccc(F)cc3)cc1)[C@H]1C(=O)N(C)C(=O)[C@H]12 | ? | / | / | ? | 15 | 1.2µM*
CCN(C(=O)c1ccc(=O)n(C)n1)c1c(N)n(Cc2ccccc2)c(=O)[nH]c1=O | -15% | / | / | / | -77* | /
COC(=O)C1=C(c2ccc(C(C)=O)cc2)C[C@@H]2CC[C@H]1N2C(=O)N1CCC(O)(c2ccc(Cl)cc2)CC1 | ? | / | / | ? | -17 | 10µM*
CC(Cc1ccccc1)NC(N)=O (stereo not given) | 11% | -7 | 2 | 66% | 4 | 37%
CCc1ccc(/C=N/NC(=O)Cc2cccn2C)cc1 | 10% | 51* | 29* | 0% | 15 | 22%
CSc1cccc(N2C(=O)N(CC(=O)NCc3ccccc3Cl)c3ccccc3S2(=O)=O)c1 | / | / | / | / | -23 | /
c1ccc2c(c1)-c1cccc3cccc-2c13 | ? | / | / | 22% | -28 | 8%
COC(=O)Cc1[nH]n(-c2ccccc2)c(=O)c1C=Nc1ccc(C)cc1 | -11% | 9 | 8 | 13% | ? | -3%
CCOc1ccc(N2CSC3=C(C#N)C(c4ccco4)CC(=O)N3C2)cc1 (stereo not given) | 0% | -6 | 1 | ? | 19 | /
CSc1cccc(NC(=S)N2CCCN(Cc3ccccc3F)C2)c1 | -6% | -6 | -2 | -28% | -35 | ?
CC1=C(C(=O)OCC2CCCO2)C(c2ccc(C)o2)C2=C(CC(c3ccc(F)cc3)CC2=O)N1 (stereo not given) | 8.9µM* | -8 | -2 | 8% | / | ?
Cc1[nH]c2ccc(OC(F)(F)F)cc2c1CCNCc1ccc(Cl)cc1 | ? | -12 | -3 | ? | -99* | ?
Cc1ccc(-c2nc3ccccc3[nH]2)cc1NC(=O)c1sc2cc(Cl)ccc2c1Cl | -47% | 54 | 20* | ? | 11 | 3.3µM*
CCn1c(C)nc2cc(C(=O)NNC(=O)c3ccc(C)cc3)ccc21 | 14% | / | / | 105% | -30 | 390%
O=C(c1cc([N+](=O)[O-])ccc1Cl)N1c2ccccc2Sc2ccccc21 | -23% | -11 | 11 | 2.1µM* | ? | 7.4µM*
Cc1cccc(NC(=O)c2c(NC(=O)C(F)(F)F)sc3c2CCCCC3)c1 | / | / | / | / | -100* | /
COc1cccc(C2CC(=O)N3CN(c4cccc(Cl)c4C)CSC3=C2C#N)c1OC (stereo not given) | 13% | -15 | -7 | 0.93µM* | 12 | /
CCOc1ccc(NC(=O)N(C2CCCCCC2)C2CCN(C(C)=O)CC2)cc1 | -2% | 16 | 7 | 57% | -8 | 22%
Cc1ccc(-c2nc3ccc(Cl)cc3n2OC(C)C(=O)O)cc1 (stereo not given) | 2% | 83* | 36* | 13% | 150 | 24%
CCCc1ccc(OCc2ccc(C(=O)N3CCN(c4ccccn4)CC3)o2)c(OC)c1 | ? | 28 | 36* | -1% | 54 | 13µM*
O=C(CN1CCN(c2ccc(Cl)cc2)CC1)Nc1ccc(Cl)c(C(F)(F)F)c1 | / | / | / | / | -1 | /
SMILES | HCV inh | Shiga inhibitor | CHX counter | Pf growth 96h | HCMV inh | Pf growth 48h
Cc1cccc(Nc2nnc(SCC(=O)NCC3CCCO3)s2)c1 (stereo not given) | 6% | / | / | / | 13 | /
CN(C)CCCN(C(=O)c1sc2ccccc2c1Cl)c1nc2ccc(F)cc2s1 | -1% | 79* | 37* | 110% | -2 | 107%
CCc1ccccc1NC(=O)CSc1ccsc1[N+](=O)[O-] | ? | 10 | 4 | 2.3µM* | -66* | -10%
CC(C)(C)n1nc2c(c1NC(=O)COc1ccc(Cl)cc1)CSC2 | ? | -20 | -3 | 4.7µM* | / | ?
Nc1c(Br)cc(Br)c2c1C(=O)c1c(cccc1S(=O)(=O)O)C2=O | 8% | / | / | / | -23 | /
O=c1[nH]c(=O)n(Cc2ccco2)c2c1C(C(F)(F)F)(C(F)(F)F)N=C(CCC1CCCCC1)N2 | 15% | -19 | 6 | ? | ? | ?
O=C(N/C(=C\c1cccc([N+](=O)[O-])c1)C(=O)N1CCOCC1)c1ccco1 | 1% | 21 | 5 | ? | -22 | 39%
O=C(O)c1ccc(NC(=O)c2cc3ccccc3o2)cc1 | 1% | 47 | 21* | -23% | 41 | 46%
COCCN1CC(=O)N2C(c3cccc(OC)c3)c3[nH]c4ccccc4c3C[C@H]2C1=O (stereo not given in full) | 24% | -7 | -1 | ? | 71 | 12µM*
COc1ccc(C(=O)N/C(=C\c2cccc3ccccc23)C(=O)N2CCN(C)CC2)cc1 | -13% | / | / | ? | 14 | ?
Oc1ccc(/C=N/N2CCCCC2)c(O)c1O | 9% | 12 | 2 | 15% | -3 | -14%
CC(C)c1nnc(NC(=O)CCS(=O)(=O)c2ccccc2)s1 | 4% | 44* | 9 | 18% | 56 | 0%
Cc1cccc(C)c1NC(=O)CN1CCN(C(=O)c2ccc(OCc3cn4ccccc4n3)cc2)CC1 | 13% | / | / | / | -19 | /
Cc1ccc2c(CC(=O)Nc3ccc4nc(N5CCOCC5)sc4c3)coc2c1 | / | / | / | / | 21 | /
CC(=O)Nc1ccc(NC(=O)CCCCCn2nnc3ccccc3c2=O)cc1 | 14% | -3 | 2 | -8% | -7 | -9%
O=C(/C=C(\Nc1cccc(Cl)c1)c1ccccc1)c1ccccc1 | / | / | / | / | 198 | /
Nc1ccc(N2CCOCC2)c2nonc12 | 25% | -8 | -1 | 12µM* | 17 | 1%
O=S(CC(O)c1ccccc1)c1ccccc1 (stereo not given) | / | / | / | / | -7 | /
COc1ccccc1N1CC(C(=O)OCC(=O)c2c(N)n(C)c(=O)n(C)c2=O)CC1=O (stereo not given) | / | / | / | / | 0 | /
C/C(=N\NC(=O)c1ccn(C)n1)c1cccc(NC(=O)c2ccncc2)c1 | 26% | 45* | 30* | ? | 19 | 22%
COC(=O)C1=C(c2ccc(-c3ccccc3)c(F)c2)C[C@@H]2CC[C@H]1N2C(=O)NCCc1ccccc1 | ? | / | / | ? | -8 | 6.6µM*
